# Results filed as inconclusive are left out. Calls of active or inactive are those of the source. Calls follow the shape of the dose curve; as a rule, active = well fitted inhibition curve with a large enough effect; inconclusive = small, poorly fitted or top-dose-only effect; inactive = no such curve, though single readings can be large or run the other way.
# Tested on: Zika virus NS2B-NS3 protease (linked construct)
# Test: 384 well plate NINDS Rhodamine confirmatory qHTS for Zika virus inhibitors (AID 1347164); also: nearly all actives have a fitted effect of over 65% in size
# Conditions: rhodamine-110 peptide substrate fluorescence
# In short: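 Enzyme (final 5/30/60 nM) + cpd (DMSO), ~15 min; add Ac-LKRR-Rd 10 microM final; 25 min RT, dark; FI ex 485/em 538; normalized to no-enzyme, no-inhibitor ctrls; aprotinin intraplate ctrl.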
# Potency is read from the fitted curve at half-maximal effect.
row,Compound,Potency
1,O=C(Nc1ccc(S(=O)(=O)N2CCOCC2)cc1)c1cc(Cl)ccc1NS(=O)(=O)c1ccc(Cl)s1,10 µM (active)
2,CCOC(=O)Cn1cccc1-c1nc(-c2ccc(OC)cc2)c(-c2ccc(OC)cc2)s1,0.398 µM (active)
3,CCC(=O)O[C@H]1[C@H](O[C@@H]2[C@@H](C)[C@H](O[C@H]3C[C@@](C)(OC)[C@@H](O)[C@H](C)O3)[C@@H](C)C(=O)O[C@H](CC)[C@@](C)(O)[C@H](O)[C@@H](C)C(=O)[C@H](C)C[C@@]2(C)O)O[C@H](C)C[C@@H]1N(C)C,63.1 µM (active)

# Source: PubChem BioAssay (NCATS)
